Assay outcomes as filed in PubChem.
TDP1 cell noCPT: qHTS for Inhibitors of human tyrosyl-DNA phosphodiesterase 1 (TDP1): qHTS in cells in absence of CPT; DT40 Tdp1-/- hTDP1 cells, no CPT, ATP luminescence, 48 h; Potency, µM (top dose mostly 46.2 µM), usual class: inhibitors; actives 15% (n = 420,000); note: nearly all actives have a fitted effect of over 55% in size
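Compound effects on proliferation are scored in DT40 Tdp1-/-;hTDP1 cells in the absence of CPT. ATP levels (CellTiter-Glo luminescence) are recorded after a ≥48 hr, 37 °C incubation.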
IL-1B inflam inh: inhibitors of inflammasome signaling (IL-1 beta secretion); THP-1 LPS/ATP IL-1B secretion, AlphaLISA, 16 h; active compounds read low; activity change, % at 57.5 µM; actives 4.7% (n = 360,000); AID 743279; in the data active = activity change below about -50%; inconclusive = mostly about -30% to -49%
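THP-1 cells pretreated 1 hr with compounds (up to 57.5 uM final), then stimulated with LPS (250 ng/mL final) plus ATP (1.25 mM final); secreted IL-1B measured by AlphaLISA after 16 hr, decreased signal indicating inhibition.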
TDP1 inh: TDP1 (human) enzyme inhibition; actives 0.28% (n = 350,000); Q9NUW8; Potency, µM (titrated, usually from 130 µM), actives largely listed as inhibitors; recombinant TDP1, AlphaScreen DNA substrate cleavage; note: nearly all actives have a fitted effect of over 40% in size
Target sequence (Q9NUW8 whole entry, looked up): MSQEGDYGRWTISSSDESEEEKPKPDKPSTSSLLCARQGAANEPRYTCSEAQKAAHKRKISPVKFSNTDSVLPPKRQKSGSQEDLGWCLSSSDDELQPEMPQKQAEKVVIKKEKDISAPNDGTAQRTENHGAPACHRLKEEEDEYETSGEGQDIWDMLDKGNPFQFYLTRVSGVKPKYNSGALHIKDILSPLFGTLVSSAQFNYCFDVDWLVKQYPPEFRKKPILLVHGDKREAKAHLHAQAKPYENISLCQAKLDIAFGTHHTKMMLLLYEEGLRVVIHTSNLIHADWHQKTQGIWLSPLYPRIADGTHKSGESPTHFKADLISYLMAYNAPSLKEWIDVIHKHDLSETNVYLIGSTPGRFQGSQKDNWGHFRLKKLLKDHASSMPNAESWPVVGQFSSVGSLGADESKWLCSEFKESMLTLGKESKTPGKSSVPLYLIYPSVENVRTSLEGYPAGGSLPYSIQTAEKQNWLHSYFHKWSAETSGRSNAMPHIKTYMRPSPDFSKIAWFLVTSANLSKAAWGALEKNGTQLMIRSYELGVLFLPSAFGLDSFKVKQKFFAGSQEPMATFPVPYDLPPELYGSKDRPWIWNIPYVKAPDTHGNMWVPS
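Steps: enzyme plus compound, 15 min RT; add biotin/phosphotyrosine-FITC oligonucleotide (15 nM final), react 5 min; add donor/acceptor beads (10 ug/ml final), 10 min; read AlphaScreen. Tdp1 at 1 nM final.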
HepG2 tox: HepG2 cytotoxicity, counter-screen for TGF-b inhibitors; HepG2 CAGA-GFP viability, ATP luminescence, 18 h; Potency, µM (highest dose often 46.1 µM), hits mostly cytotoxic; actives 0.76% (n = 410,000)
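CellTiter-Glo luminescence gave cytotoxicity after 18 hours at 37 degrees C. The cells were HepG2 CAGA-GFP in 1% FBS DMEM, stimulated with 500 pg/mL TGF-beta after compound addition. %Activity was normalised to no-cell wells (complete cell-killing) and DMSO (no toxicity), and curves were fitted and classified.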
TGFb inhibitor: inhibitors of TGF-b signaling | actives 1.2% (n = 410,000) | HepG2 CAGA-GFP TGF-b/SMAD3 reporter, GFP fluorescence, 18 h; TGF-beta stimulated, 500 pg/mL final | Potency, µM (highest dose often 46.1 µM), usual class: inhibitors | AID 588855; note: nearly all actives have a fitted effect of over 65% in size
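Smad-responsive CAGA-GFP expression was quantified in HEPG2 cells exposed to compounds and 500 pg/mL final TGF-beta for 18 h at 37 degrees C; unstimulated wells defined full inhibition.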
DT40 TDP1 CPT: DT40-hTDP1 cell growth loss with CPT | chicken DT40 Tdp1-/-;hTDP1 cells + 20 nM CPT, ATP luminescence, 48 h | actives 12% (n = 420,000) | Potency, µM (highest dose often 46.2 µM), most hits filed as inhibitors | AID 686979; note: nearly all actives have a fitted effect of over 55% in size
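Chicken DT40 Tdp1-/- cells stably complemented with human TDP1 were seeded at 400 cells/well in medium containing 20 nM camptothecin, exposed to pin-transferred compounds, and grown at 37 °C for at least 48 hr. Viability was read as ATP luminescence.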
Each line names hits and unclear results; the compound was inactive in the other large screens; ! = not confirmed by another sample. Sampled rows, rich in hits. Any-hit rate of the full collection: about 18%. Unless noted, calls come from the whole dose curve; as a rule, active = well fitted curve in the direction sought with a large enough effect; inconclusive = small, poorly fitted or top-dose-only effect, or another doubt; inactive = no such curve, though single readings can be large; an effect the other way counts as inactive or inconclusive.

CCOCCOC(=O)c1[nH]c2c(c1C)C(=O)CC(c1cc(OC)c(OC)c(OC)c1)C2 (centres undefined)	TDP1 cell noCPT 9.2µM, DT40 TDP1 CPT 10µM (no result: TDP1 inh)
CN(C)CCCNc1ncnc2scc(-c3ccccc3)c12	TDP1 cell noCPT inconclusive, TGFb inhibitor inconclusive
COc1c(S(=O)(=O)N2CCCCC2)ccc2c(S(=O)(=O)N3CCCCC3)cccc12	TDP1 cell noCPT 23µM, DT40 TDP1 CPT 16µM (no result: TDP1 inh)
Cc1ccc(NC(=O)CSCC(=O)Nc2cc(C(F)(F)F)ccc2N2CCOCC2)cc1	TDP1 cell noCPT 21µM, TGFb inhibitor inconclusive, DT40 TDP1 CPT 18µM (no result: TDP1 inh)
CCNc1nc(Cl)nc(NCc2ccccc2)n1	none
CCCNC(=O)C1CCN(S(=O)(=O)c2ccc3c(c2)CCCN3C(C)=O)CC1	TDP1 cell noCPT inconclusive (no result: IL-1B inflam inh)
Cc1ccc(-c2cc(C(=O)O)c3ccccc3n2)c(C)c1	none
O=C(Cc1c[nH]c2ccccc12)NCc1ccc(Cl)cc1	TDP1 cell noCPT inconclusive, TGFb inhibitor inconclusive
Cc1ccc(-c2nnc(Nc3ccc(Cl)c(Cl)c3)c3ccccc23)cc1S(=O)(=O)N(C)C	TDP1 cell noCPT inconclusive, DT40 TDP1 CPT inconclusive (no result: IL-1B inflam inh)
CC(C)N1CCc2c(sc(NC(=S)NC(=O)c3ccccc3)c2C#N)C1	TDP1 cell noCPT inconclusive
CCCN1C(=O)/C(=C/c2nc3ccccc3c(=O)[nH]2)c2cc(C)ccc21	TDP1 cell noCPT 8.2µM, DT40 TDP1 CPT 21µM
CC(C)CC(=O)NC(=S)Nc1ccc(N2CCN(C(=O)c3cccs3)CC2)cc1	TDP1 cell noCPT 20.6µM, IL-1B inflam inh -57.7, TGFb inhibitor inconclusive, DT40 TDP1 CPT inconclusive
Cc1ccccc1C(=O)N1CCN(c2ccc(NC(=S)NC(=O)c3cccs3)cc2)CC1	TDP1 cell noCPT 23.1µM, IL-1B inflam inh inconclusive, TGFb inhibitor inconclusive, DT40 TDP1 CPT 23.1µM
COc1ccc(C(=O)COC(=O)c2cccc(NC(=O)c3ccc(OC)c(OC)c3)c2)cc1	TDP1 cell noCPT 10µM, DT40 TDP1 CPT 18µM (no result: IL-1B inflam inh, TDP1 inh)
C=C1c2nc3ccccc3n2C=C(c2ccc(C)cc2)N1c1ccccc1	TDP1 cell noCPT 13µM, DT40 TDP1 CPT 8.2µM (no result: TDP1 inh)
CNC(=O)CC1C(=O)N(c2ccc(Cl)cc2)C(=S)N1CCc1ccc(OC)c(OC)c1 (centres undefined)	TDP1 cell noCPT 9.2µM, IL-1B inflam inh -50.4, DT40 TDP1 CPT inconclusive
O=C1N=C(N2CCCCC2)S/C1=C\c1ccccc1F	TDP1 cell noCPT inconclusive, IL-1B inflam inh -64
O=C(NCC1CCCO1)c1cccc(S(=O)(=O)Nc2ccc(SC(F)F)cc2)c1 (centres undefined)	none
Cc1ccccc1NC(=O)c1c(NC(=O)c2cccs2)sc2c1CCC(C)C2 (centres undefined)	TDP1 cell noCPT inconclusive, TGFb inhibitor inconclusive (no result: IL-1B inflam inh)
COC(=O)COc1ccc(-c2nccc(-c3ccccn3)n2)cc1	none (no result: TDP1 inh)
CCCN(C(=O)Cn1ncc2c(=O)oc3ccccc3c21)c1cccc(C)c1	TDP1 cell noCPT 20.6µM, DT40 TDP1 CPT 23.1µM!
CN(C)c1nc(NCc2ccccc2)nc(N/N=C/c2ccc3c(c2)OCO3)n1	TDP1 cell noCPT 16µM, DT40 TDP1 CPT inconclusive
CCCCCCn1c(CN2CCC(C)CC2)nc2c1c(=O)n(C)c(=O)n2C	TDP1 cell noCPT 16µM, DT40 TDP1 CPT inconclusive
COC(=O)c1c(C)oc2ccc(N(C(=O)c3ccncc3)S(=O)(=O)c3ccc(Br)cc3)cc12	TDP1 cell noCPT 3.7µM, TGFb inhibitor inconclusive, DT40 TDP1 CPT 8.2µM (no result: IL-1B inflam inh)
CN(C)c1nc(OCCNC(=O)Nc2ccccc2)nc(N(C)C)n1	TGFb inhibitor inconclusive
CCOCC(=O)Nc1ccc(-c2cn3c(C)csc3n2)cc1	TDP1 cell noCPT inconclusive (no result: IL-1B inflam inh)
O=S(=O)(c1cccc2c(S(=O)(=O)N3CCCC3)cccc12)N1CCCC1	TDP1 cell noCPT 16µM, DT40 TDP1 CPT inconclusive
CCOC(=O)c1[nH]cnc1C(=O)Nc1ccccn1	IL-1B inflam inh -64
COc1cccc(C(=O)Nc2cccc(OCC(=O)c3ccccc3)c2)c1	TDP1 cell noCPT inconclusive, DT40 TDP1 CPT 23µM
COc1ccccc1Cc1c(-c2ccc(OC)c(OC)c2)nc2ccc(C)cn12	TDP1 cell noCPT 23.1µM, TGFb inhibitor inconclusive, DT40 TDP1 CPT inconclusive (no result: TDP1 inh)
COc1ccc(C(=O)NCC(=O)OCc2c(Cl)cccc2Cl)cc1OC	TDP1 cell noCPT 14.6µM, DT40 TDP1 CPT inconclusive
CCCCOC(=O)c1ccc(NC(=O)c2csnn2)cc1	none (no result: IL-1B inflam inh)
Cc1ccccc1CN1CCCN(CC(=O)Nc2c(C)cccc2C)S1(=O)=O	TDP1 cell noCPT inconclusive, DT40 TDP1 CPT inconclusive (no result: IL-1B inflam inh)
COc1ccc(C2NC(=O)NC(C)=C2[N+](=O)[O-])cc1 (centres undefined)	none (no result: TDP1 inh)
O=S(=O)(NCCCCNS(=O)(=O)c1c(F)cccc1F)c1ccc2c(c1)OCCO2	none (no result: TDP1 cell noCPT, IL-1B inflam inh, DT40 TDP1 CPT)
Cc1ccc(NC(=S)NNC(=S)NNc2ccccc2)cc1C	TDP1 cell noCPT 23µM (no result: TDP1 inh)
COc1ccc(C(C(=O)NC2CCCCC2)N(C(=O)CCl)c2ccc(Cl)cc2)cc1 (centres undefined)	IL-1B inflam inh -96, DT40 TDP1 CPT 1µM
COc1ccc(CCN2C(=S)N(c3ccccc3)C(=O)C2CC(=O)O)cc1OC (centres undefined)	none (no result: TDP1 inh)
O=C(c1cccc(F)c1)N1CCC2(CCCN(Cc3nccs3)C2)CC1	none (no result: IL-1B inflam inh, TDP1 inh, HepG2 tox, TGFb inhibitor)
CCOC(=O)N1CCN(C(=S)NC(=O)c2ccc(Br)cc2)CC1	TDP1 cell noCPT 13µM, IL-1B inflam inh inconclusive, DT40 TDP1 CPT inconclusive
COc1ccccc1-c1cc2nc(NCCc3ccc(S(N)(=O)=O)cc3)ccn2n1	TDP1 cell noCPT 21µM, IL-1B inflam inh -68, DT40 TDP1 CPT inconclusive (no result: TDP1 inh)
CC(=O)N1CCCC(C)(C(=O)Nc2ccc3oc(C)nc3c2)C1 (centres undefined)	none (no result: TDP1 inh)
CCOc1ccc(NC(=O)c2csc3c2CCCC3)cc1	TDP1 cell noCPT inconclusive, IL-1B inflam inh inconclusive, DT40 TDP1 CPT inconclusive
